# The source made the active and inactive calls.
# Experiments:
# [1] = molecular target: Albumin (Bos taurus) (UniProt P02769); assay: compounds binding labelled BSA control protein – biochemical, small-molecule microarray, Alexa647 label, 635/667 nm fluorescence, artefact control for SMM control protein annotation, profiling panel (AID 1118); conditions: BSA-A647 binding, fluorescence 635 nm, higher = more signal;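 also: score merges 667 nm emission intensity and signal-to-noise per printed compound spot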
# [2] = probe aXIP binding to arrayed compounds – biochemical, NeuroSMM set, 635/667 nm fluorescence, primary screen (AID 1119); conditions: small-molecule microarray, higher = more signal, called active from +8 up or from −8 down;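 also: probe is the protein aXip251-270 applied at 1 µg/mL to compound-printed slides; binding of probe to printed compounds measured as 667 nm fluorescence plus signal to noise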
# [3] = probe aNOTCH3 binding on compound microarray – biochemical, small-molecule microarray, 635/667 nm fluorescence, primary screen (AID 1120); conditions: higher = more signal;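 also: probe is a biotin-tagged antibody raised against NOTCH3 rather than NOTCH3 protein; score merges spot fluorescence near 667 nm with spot signal to noise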
# [4] = probe aNOTCH2 binding on compound microarray – biochemical, small-molecule microarray, 635/667 nm fluorescence, primary screen (AID 1121); conditions: higher = more signal;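 also: score merges feature fluorescence read at 667 nm with its signal to noise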
# [5] = molecular target: Carbonic anhydrase 2 (Homo sapiens) (UniProt P00918); assay: compounds binding carbonic anhydrase 2 – biochemical, small-molecule microarray, Alexa647-labelled CAII, profiling panel (AID 1122); conditions: CAII-A647 binding fluorescence, higher = more signal
# [6] = COS7 lysate on small-molecule microarray, probe aHis, 635 nm (AID 1123); conditions: COS7 cell lysate, fluorescence, higher = more signal;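 also: z-score combines 667nm fluorescence intensity with signal-to-noise per printed compound spot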
# [7] = probe aLAP1 signal on lysate-treated microarray – cell lysate, small-molecule microarray, COS7 lysate, primary screen (AID 1124); conditions: probe aLAP1, fluorescence, higher = more signal;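 also: lysate comes from COS7 cells expressing LAP1 and is applied at 0.3 µg/mL; score merges spot fluorescence near 667 nm with signal-to-noise over triplicate slides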
# [8] = tested on: Sam68 (KHDRBS1); assay: compounds binding KHDRBS1 protein – biochemical, small-molecule microarray, 635 nm fluorescence, primary screen (AID 1125); conditions: higher = more signal;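 also: score merges 667 nm channel intensity with signal to noise over triplicate slides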
# [9] = tested on: Chordin-like protein 2 (CHRDL2); assay: compounds binding chordin-like 2 – biochemical, small-molecule microarray, 635 nm fluorescence, primary screen (AID 1126); conditions: fluorescence 635 nm, higher = more signal;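 also: printed compound slides probed with Chrdl2 protein at 4 µg/mL for 1 h at 4 C; score merges 667 nm emission intensity with signal to noise over three replicate slides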
# [10] = molecular target: Concanavalin-A (Canavalia ensiformis) (UniProt P02866); assay: compounds binding concanavalin A lectin – biochemical, small-molecule microarray, Alexa647 label, 635 nm, artefact control for SMM control protein annotation, primary screen (AID 1127); conditions: ConA-A647 binding fluorescence, higher = more signal;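 also: z combines 667 nm emission intensity with signal-to-noise across three replicate slides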
# [11] = compounds binding Alexa647 anti-His antibody – biochemical, small-molecule microarray, 635 nm fluorescence, artefact control for SMM control protein annotation, primary screen (AID 1128); conditions: higher = more signal;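 also: score merges feature fluorescence with signal-to-noise for each printed compound spot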
# [12] = tested on: Human papillomavirus type 1a E7 protein (residues 1-88); assay: HPV1a E7 small-molecule binders, primary screen, biochemical, small-molecule microarray, residues 1-88, 635 nm (AID 1129); conditions: small-molecule microarray binding, fluorescence 635 nm; higher = more signal
# [13] = molecular target: Focal adhesion kinase 1 (Homo sapiens) (UniProt Q05397); assay: PTK2 protein binding on printed compound slides – biochemical, small-molecule microarray, 635/667 nm fluorescence, BSA, DTT, primary screen (AID 1130); conditions: 635 nm fluorescence, higher = more signal;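 also: composite of spot emission at 667 nm and signal to noise over triplicate slides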
# [14] = tested on: Fibrinogen (Alexa647-labelled); assay: Alexa647-fibrinogen binding to printed small molecules – biochemical, small-molecule microarray, 635/667 nm fluorescence, artefact control for SMM control-protein annotation, profiling panel (AID 1131); conditions: fibrinogen-A647 binding fluorescence, higher = more signal;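 also: z-score merges 667 nm fluorescence with per-spot signal-to-noise over triplicate slides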
# [15] = molecular target: Follistatin (Homo sapiens) (UniProt P19883); assay: FST protein binding to printed compounds – biochemical, small-molecule microarray, 635/667 nm fluorescence, primary screen (AID 1132); conditions: 635 nm fluorescence, higher = more signal
# [16] = molecular target: Fibroblast growth factor 2 (Homo sapiens) (UniProt P09038); assay: basic fibroblast growth factor binding to printed compounds – biochemical, small-molecule microarray, 635/667 nm fluorescence, primary screen (AID 1133); conditions: FGF2, fluorescence 635/667, higher = more signal
# [17] = JC-1 mitochondrial potential readout, lung cancer cells – cell-based, A549, JC-1 fluorescence, basal, 24 h, 100 nL, profiling panel (AID 1138); conditions: higher = more signal;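 also: A549 lung adenocarcinoma cells under basal conditions with no added stimulus; test concentration not given here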
# [18] = tested on: Lefty1; assay: Lefty1 protein binding to printed compounds – biochemical, small-molecule microarray, 635/667 nm fluorescence, primary screen (AID 1139); conditions: fluorescence 635/667, higher = more signal
# [19] = tested on: wheat germ agglutinin (Triticum aestivum), Alexa647-labelled; assay: Alexa647-WGA lectin binding to printed small molecules – biochemical, small-molecule microarray, 635/667 nm fluorescence, artefact control for SMM control-protein annotation, profiling panel (AID 1140); conditions: WGA-A647 binding, 635 nm fluorescence, higher = more signal;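 also: score merges 667 nm feature emission with signal to noise over triplicate slides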
# [20] = molecular target: Luciferin 4-monooxygenase (Photinus pyralis) (UniProt P08659); assay: inhibition of purified Photinus pyralis luciferase – biochemical, luminescence, purified enzyme, 2006 set, primary screen (AID 1141); conditions: purified firefly luciferase, SteadyGlo luminescence, 30 min; higher = more signal, called active from +8 up or from −8 down;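 also: cell-free assay with purified firefly luciferase at 100 ng per well in PBS; test concentration not given here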
# Sequence of Luciferin 4-monooxygenase (Photinus pyralis) (P08659 whole entry, looked up): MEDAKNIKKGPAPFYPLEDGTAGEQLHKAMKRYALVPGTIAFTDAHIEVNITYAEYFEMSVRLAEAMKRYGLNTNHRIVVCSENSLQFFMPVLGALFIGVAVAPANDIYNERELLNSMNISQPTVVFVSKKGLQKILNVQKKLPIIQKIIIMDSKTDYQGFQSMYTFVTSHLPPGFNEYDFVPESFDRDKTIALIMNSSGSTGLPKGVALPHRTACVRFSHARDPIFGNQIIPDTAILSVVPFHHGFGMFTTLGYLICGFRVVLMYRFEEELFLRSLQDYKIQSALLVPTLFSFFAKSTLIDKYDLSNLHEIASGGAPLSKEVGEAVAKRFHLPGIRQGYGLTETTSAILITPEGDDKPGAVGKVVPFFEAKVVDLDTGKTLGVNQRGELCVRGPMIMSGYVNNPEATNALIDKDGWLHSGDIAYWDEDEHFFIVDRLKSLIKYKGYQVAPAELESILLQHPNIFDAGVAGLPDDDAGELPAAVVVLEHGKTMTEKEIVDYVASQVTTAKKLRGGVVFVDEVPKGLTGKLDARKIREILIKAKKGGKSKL
# Sequence of Focal adhesion kinase 1 (Homo sapiens) (Q05397 whole entry, looked up): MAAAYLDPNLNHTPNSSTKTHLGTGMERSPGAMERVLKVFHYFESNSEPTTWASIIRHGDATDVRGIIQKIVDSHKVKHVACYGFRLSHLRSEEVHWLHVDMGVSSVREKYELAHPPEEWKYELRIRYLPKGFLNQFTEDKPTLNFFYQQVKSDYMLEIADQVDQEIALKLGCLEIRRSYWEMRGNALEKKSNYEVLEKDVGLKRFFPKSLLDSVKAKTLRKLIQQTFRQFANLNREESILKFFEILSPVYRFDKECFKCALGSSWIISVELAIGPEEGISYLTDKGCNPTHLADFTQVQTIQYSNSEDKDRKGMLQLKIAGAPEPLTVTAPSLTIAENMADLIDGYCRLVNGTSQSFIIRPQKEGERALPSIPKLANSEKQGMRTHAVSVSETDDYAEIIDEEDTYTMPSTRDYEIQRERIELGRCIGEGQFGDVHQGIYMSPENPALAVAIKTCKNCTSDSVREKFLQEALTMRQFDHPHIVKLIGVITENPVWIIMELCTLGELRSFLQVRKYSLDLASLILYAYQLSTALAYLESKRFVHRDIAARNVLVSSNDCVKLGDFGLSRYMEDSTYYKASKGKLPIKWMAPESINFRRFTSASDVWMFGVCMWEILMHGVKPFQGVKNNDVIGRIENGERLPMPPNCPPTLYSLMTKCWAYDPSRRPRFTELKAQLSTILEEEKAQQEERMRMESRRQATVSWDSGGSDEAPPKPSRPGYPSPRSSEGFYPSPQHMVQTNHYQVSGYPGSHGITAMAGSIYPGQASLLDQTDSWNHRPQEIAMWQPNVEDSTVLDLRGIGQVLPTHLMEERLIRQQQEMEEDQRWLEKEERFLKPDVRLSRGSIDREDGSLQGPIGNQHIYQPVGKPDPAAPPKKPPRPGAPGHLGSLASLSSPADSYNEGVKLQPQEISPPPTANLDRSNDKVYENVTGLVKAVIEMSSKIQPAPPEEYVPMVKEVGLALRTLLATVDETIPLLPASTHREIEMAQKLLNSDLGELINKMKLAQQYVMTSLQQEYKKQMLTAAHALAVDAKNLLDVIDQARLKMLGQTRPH
# Sequence of Concanavalin-A (Canavalia ensiformis) (P02866 whole entry, looked up): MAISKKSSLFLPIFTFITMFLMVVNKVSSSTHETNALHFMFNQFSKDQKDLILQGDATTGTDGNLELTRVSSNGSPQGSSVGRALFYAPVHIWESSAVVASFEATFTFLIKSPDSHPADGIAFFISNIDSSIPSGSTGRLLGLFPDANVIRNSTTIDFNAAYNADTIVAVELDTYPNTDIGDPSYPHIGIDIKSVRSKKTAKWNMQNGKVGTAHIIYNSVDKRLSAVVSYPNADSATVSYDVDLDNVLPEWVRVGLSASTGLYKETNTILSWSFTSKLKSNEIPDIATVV
# Sequence of Follistatin (Homo sapiens) (P19883 whole entry, looked up): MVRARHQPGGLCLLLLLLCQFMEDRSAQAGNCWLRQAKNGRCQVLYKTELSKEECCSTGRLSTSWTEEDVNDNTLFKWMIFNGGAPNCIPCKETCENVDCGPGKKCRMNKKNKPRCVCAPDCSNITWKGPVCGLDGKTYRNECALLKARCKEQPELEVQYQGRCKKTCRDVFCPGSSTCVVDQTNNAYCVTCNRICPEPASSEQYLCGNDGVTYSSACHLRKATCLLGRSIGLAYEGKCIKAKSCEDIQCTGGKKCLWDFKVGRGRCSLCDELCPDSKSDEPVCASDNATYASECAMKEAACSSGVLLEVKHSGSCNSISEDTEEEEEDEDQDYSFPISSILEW
# Sequence of Fibroblast growth factor 2 (Homo sapiens) (P09038 whole entry, looked up): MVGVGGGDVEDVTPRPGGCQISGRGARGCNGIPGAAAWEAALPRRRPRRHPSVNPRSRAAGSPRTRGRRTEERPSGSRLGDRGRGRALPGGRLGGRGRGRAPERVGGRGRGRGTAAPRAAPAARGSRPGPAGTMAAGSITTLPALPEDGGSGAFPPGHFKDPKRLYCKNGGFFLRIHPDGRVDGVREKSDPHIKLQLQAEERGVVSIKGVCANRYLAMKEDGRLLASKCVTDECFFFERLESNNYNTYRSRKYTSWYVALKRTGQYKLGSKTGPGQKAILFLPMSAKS
# Sequence of Albumin (Bos taurus) (P02769 whole entry, looked up): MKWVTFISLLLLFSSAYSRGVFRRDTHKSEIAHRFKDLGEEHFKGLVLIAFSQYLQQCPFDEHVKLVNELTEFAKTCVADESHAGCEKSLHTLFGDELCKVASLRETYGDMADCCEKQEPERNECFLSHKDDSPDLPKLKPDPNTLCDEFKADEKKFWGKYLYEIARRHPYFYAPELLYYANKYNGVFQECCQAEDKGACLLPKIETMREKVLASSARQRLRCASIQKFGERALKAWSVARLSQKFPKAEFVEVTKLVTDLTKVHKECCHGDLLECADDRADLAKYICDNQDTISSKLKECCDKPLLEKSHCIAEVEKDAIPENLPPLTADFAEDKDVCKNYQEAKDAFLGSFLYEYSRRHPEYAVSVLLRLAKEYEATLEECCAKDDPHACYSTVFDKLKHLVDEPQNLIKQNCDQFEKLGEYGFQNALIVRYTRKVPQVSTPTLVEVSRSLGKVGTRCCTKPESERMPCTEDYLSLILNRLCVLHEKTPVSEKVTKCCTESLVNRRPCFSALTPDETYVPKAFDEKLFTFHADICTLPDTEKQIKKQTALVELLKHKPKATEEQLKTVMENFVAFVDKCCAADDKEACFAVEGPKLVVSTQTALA
SMILES,composite z-score [1],composite Z-score [2],composite z-score [3],composite z-score [4],composite z-score [5],composite z-score [6],composite z-score [7],composite z-score [8],composite z-score [9],composite z-score [10],composite z-score [11],composite z-score [12],composite z-score [13],composite z-score [14],composite z-score [15],composite z-score [16],z-score [17],composite z-score [18],composite z-score [19],z-score [20]
O=C(NN=C1C[C@@H](O)[C@@H](O)[C@@H]2[C@@H]3C(=O)N(Cc4ccc5c(c4)OCO5)C(=O)[C@@H]3CC[C@@H]12)OCc1ccccc1,0.544,0.536 (inactive),-0.0377,-0.0817,-0.141,-0.357,0.0507,-0.449,-0.0473,-0.0653,0.921,0.0191,0.28,0.057,-0.137,-0.0806,-0.734,-0.257,0.227,1.02 (inactive)
CC(C)[C@@H](OCc1ccccc1)[C@H](C)CON=C1[C@H]2CCn3c(=O)n(-c4ccccc4)c(=O)n3[C@H]2[C@H](O)[C@@H]2O[C@H]12,0.667,0.382 (inactive),-0.0072,-0.0527,-0.0291,0.476,-0.219,0.593,0.427,-0.0949,2.57,0.246,0.0884,-0.0016,0.759,0.324,-0.139,0.689,0.192,0.0981 (inactive)
CCN1C(=O)[C@H]2[C@H]3[C@H](O)[C@H](O)CC(=NNC(=O)OCc4ccccc4)[C@H]3CC[C@H]2C1=O,0.185,-0.431 (inactive),0.0145,-0.129,-0.0576,0.0949,-0.198,-0.813,-0.0255,0.514,0.0371,-0.601,-0.117,0.0307,-0.238,0.215,-0.538,0.235,0.136,0.69 (inactive)
O=C1[C@H]2[C@H]3[C@H](O)[C@H](O)CC(=NOC[C@@H](O)COCc4ccco4)[C@@H]3CC[C@H]2C(=O)N1c1cccc(Oc2ccccc2)c1,-0.407,-0.352 (inactive),-0.147,-0.22,-0.0803,-0.704,-0.0713,-1.43,0.381,0.391,-1.01,-0.964,-0.535,-0.535,0.942,0.285,-0.268,0.0743,0.196,0.921 (inactive)
CC#CCOCCC=C1c2ccccc2[C@@H](OC)[C@@H]1C,0.556,0.549 (inactive),-0.128,-0.101,0.336,-0.336,-0.0059,0.151,0.337,-0.515,1.79,-0.0931,-0.0029,0.329,0.331,0.412,-0.198,1.24,0.725,-0.693 (inactive)
O=C1C=C[C@@H](O)[C@@H]2[C@@H]3C(=O)N(Cc4ccccc4)C(=O)[C@@H]3CC[C@@H]12,0.22,-0.5 (inactive),0.21,-0.132,-0.0331,0.556,-0.139,0.0888,0.482,0.619,0.0502,0.673,0.168,0.394,0.415,0.484,0.831,0.314,0.228,-0.505 (inactive)
CC(C)C(=O)N[C@H]1CCCN1C(=O)C=Cc1ccccc1,0.564,-0.087 (inactive),0.276,0.0062,0.267,0.253,0.0905,0.752,0.242,0.163,0.508,0.899,0.225,-0.198,0.438,0.54,-0.509,1.13,-0.441,-0.0726 (inactive)
COc1ccc(O[C@H]2C=C[C@@H](c3ccccc3)O[C@@H]2COC(=O)NCc2cccc3ccccc23)cc1,-0.194,-0.341 (inactive),-0.191,-0.159,-0.219,-0.146,-0.0544,-0.0446,0.281,0.335,-0.816,-0.406,-0.235,-0.138,-0.0584,0.353,1.07,0.0182,-0.317,0.441 (inactive)
CCc1cc2c(nc1CC)CCN(CCC(C)=NO[C@@H]1O[C@H](COC(C)=O)[C@@H](OC(C)=O)[C@H](OC(C)=O)[C@H]1OC(C)=O)C2,0.314,-0.0798 (inactive),0.105,-0.0527,0.0275,1.34,0.388,1.32,0.922,0.571,0.0815,0.286,0.0487,0.816,1.03,0.559,-0.766,1.42,0.167,1.03 (inactive)
CO[C@@H]1C=CCC(=O)N[C@@H](C)C(=O)OC[C@@H](OC)[C@H](C)C=CCC(=O)OC[C@H]1C,-1.01,0.914 (inactive),-0.0967,-0.123,-0.689,-1.2,0.0645,0.451,1.49,-1.09,0.207,-0.724,-0.397,-0.556,1.39,0.615,1.04,1.59,-0.87,-0.461 (inactive)
CO[C@H]1COC(=O)CCC[C@H](C)[C@@H](OC)COC(=O)CC=C[C@@H]1C,-0.553,0.168 (inactive),-0.136,-0.0766,-0.298,-0.378,-0.0711,0.113,0.896,-0.427,1.36,-0.117,-0.246,-0.0891,0.393,0.638,-0.86,0.562,-0.181,0.949 (inactive)
CCc1cc2c(nc1CC)CCN(CCC(C)=NOC(C)CN1CCCCc3nc(C)c(C)cc31)C2 (stereo not given),0.0846,0.73 (inactive),0.0696,-0.0194,0.467,1.64,0.304,1.28,0.911,1.17,0.575,1.18,-0.048,0.874,1.18,0.557,2.45,0.979,0.439,-0.0579 (inactive)
COCCNC(=O)OCC1CCCC2(CC(OC(=O)NCc3cccc4ccccc34)CC(CCC(=O)N[C@@H](C)C(=O)OC)O2)O1 (stereo not given in full),0.0307,0.59 (inactive),-0.0362,-0.14,0.262,1.12,-0.107,1.3,0.665,1.03,0.522,1.13,-0.208,0.912,0.728,1.04,0.609,0.42,0.598,0.396 (inactive)
C[C@]12CCC3c4ccc(OCC5CO5)cc4CCC3C1CC[C@@H]2O (stereo not given in full),0.754,0.257 (inactive),-0.0932,0.0365,0.646,0.528,0.414,0.759,0.118,0.961,1.19,1.14,0.492,1,0.137,-0.2,4.51,-0.005,1.05,-0.466 (inactive)
COC(=O)[C@H](C)NC(=O)CCC1CC(OC(=O)NCc2cccc3ccccc23)CC2(CCCC(COC(=O)NCCC(C)C)O2)O1 (stereo not given in full),0.168,0.559 (inactive),-0.095,-0.124,0.24,1.01,0.127,0.997,0.229,-0.087,0.164,1.18,0.287,-1.15,0.295,0.803,0.95,0.36,0.268,0.652 (inactive)
CCN1C(=O)[C@H]2[C@@H]3C(=CC[C@H]2C1=O)C(=O)[C@H]1O[C@H]1[C@H]3O,-0.458,-0.192 (inactive),-0.0258,-0.0531,-0.156,0.141,0.426,0.657,1.21,0.725,1.21,0.491,-0.204,0.185,1.21,1.42,-0.923,1.39,0.207,-0.415 (inactive)
